Here are results for four compounds from PubChem BioAssay.

Several values for one entry are separate records, joined by “and”; a condition that tells them apart may be missing. Identical values can stand only once. Records with an inconclusive call do not appear. Activity calls are given as the source filed them. Unless noted, no cut-off is given here; in the data, nearly all actives have AC50 up to about 30 µM.

The nature of test [1]: Wnt pathway potentiators raising nuclear beta-catenin – imaging, WNT3A-conditioned medium, mouse C2C12, NPC library, primary screen (AID 1117326; in the data active = nuclear beta-catenin stimulation mostly above about 4.2%, no sharp cut-off; inactive = mostly below about 10%). The conditions noted are these: stronger effect = higher value.
Test [2] can be described thus: stimulators of insulin release from INS-1E, primary screen, cell-based, 5 mM glucose, NPC library (AID 1117329;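 active = compound raises insulin release from rat beta cells at 5 mM glucose, no numeric limit stated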). Particulars: rat INS-1E insulin secretion, at 10 µM, stronger effect = higher value.
The nature of test [3]: growth inhibition of GSK3B-pretreated HCT116 cells – cell-based, CellTiter-Glo, 0.2 to 20 µM (AID 1117336;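 active = compounds lowering colon cancer cell viability after pretreatment blocking the GSK3B kinase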). Particulars: HCT116 viability after GSK3B inhibitor, at 20 µM, stronger effect = higher value. Background: ATP-based viability assays read luminescence as a measure of living cells.
A short description of test [4]: inhibition of endothelial tube formation, primary screen, imaging, VEGF stimulated, CD31 staining, tube area, NPC library (AID 1117340;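 active = compound that reduces growth-factor-driven endothelial tube area in a mixed cell culture, no cutoff stated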). Particulars: VEGF-stimulated ADSC/ECFC co-culture, at 10 µM, stronger effect = higher value.
The nature of test [5]: GLP1 release stimulators, primary, NCI-H716, NPC library (AID 1117341;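 active = compound raises GLP1 secretion from the human gut endocrine cells, with no numeric limit stated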). Particulars: NCI-H716 cells, at 10 µM, stronger effect = higher value.
Test [6] is described as follows: HCT116 colon cancer cell growth inhibition, primary screen, CellTiter-Glo luminescence, NPC library (AID 1117342;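 active = compounds that lower survival of HCT116 colon cancer cells in the luminescence readout, no numeric limit stated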). The conditions noted are these: at 20 µM (top of the series).
Test [7] can be described thus: reduced SW480 viability measured with CellTiter-Glo, NPC library, primary (AID 1117343;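 active = compounds that lower viability of the colon cancer cells in the luminescence readout, with no numeric limit stated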). The conditions noted are these: CellTiter-Glo luminescence; at 20 µM (top of the series) unless noted.
Test [8] in a line: NPC library primary testing for decreased DLD-1 cell viability via CellTiter-Glo (AID 1117346;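 active = compounds that lower survival of DLD-1 colon cancer cells in the luminescence readout, no cutoff given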). Particulars: DLD-1 viability, CellTiter-Glo luminescence; at 20 µM (top of the series).
The nature of test [9]: viability loss in pontine glioma line – cell-based, JHH-DIPG-1, MIPE4.0, CellTiter-Glo, qHTS, dose response (AID 1347062; cut-off not given, nearly all actives have AC50 up to about 27 µM;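 for AC50: cells exposed to compound for two days before readout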). Particulars: JHH-DIPG-1 viability, CellTiter-Glo ATP luminescence.
A short description of test [10]: viability loss in pontine glioma line – cell-based, SU-DIPG-IV, MIPE4.0, CellTiter-Glo, qHTS, dose response (AID 1347063).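 Note: compound exposure lasted 48 hours before the viability readout.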 The conditions noted are these: CellTiter-Glo ATP luminescence.
The nature of test [11]: growth inhibition of DIPG cells – cell-based, MIPE4.0 library, CellTiter-Glo luminescence, qHTS (AID 1347066).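 Note: cells exposed to compound for 48 hours before readout.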 The conditions noted are these: SU-DIPG-VI viability, CellTiter-Glo ATP luminescence.
Test [12] can be described thus: viability loss with induced miR-34 in A549 – imaging, A549 dox-inducible miR-34, nuclei and caspase counts, primary screen (AID 1347080;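 active = compounds whose cell count with miR-34 switched on is under 0.7 times the count with it off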). The conditions noted are these: A549 miR-34 inducible, Hoechst nuclei count, 48 h.
A short description of test [13]: MELAS cybrid and Rieske KO viability enhancers – cell-based, MELAS cybrids, Rieske KO mouse fibroblasts, CellTiter-Glo, primary screen (AID 1508586;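 active = mean z-score across replicates of 1.96 or higher in either the MELAS or the Rieske mutant cell line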;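 note: z relative to plate mean and SD of compound and empty wells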). Particulars: low glucose.
The nature of test [14]: P. berghei load reduction in hepatocytes – cell-based, HepG2, luciferase luminescence, HepG2 viability, primary screen (AID 624349; in the data active = parasite load remaining mostly below about 12%, no sharp cut-off; inactive = mostly above about 10%;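 note: 100% = mean of DMSO negative control wells on the same plate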). The conditions noted are these: P. berghei liver stage in HepG2, luciferase luminescence, concentration not given here; parasite load remaining: stronger effect = lower value; viability: measured here: HepG2 viability without parasites.
Test [15] in a line: viability loss in pontine glioma line – cell-based, SU-DIPG-XXV, MIPE5.0, CellTiter-Glo, qHTS, dose response (AID 1347065; cut-off not given, nearly all actives have AC50 up to about 26 µM;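 note: cells exposed to compound for 48 hours before ATP readout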). The conditions noted are these: CellTiter-Glo ATP luminescence.
The nature of test [16]: JHH-DIPG-1 glioma cell viability, MIPE5.0 library, CellTiter-Glo luminescence, qHTS (AID 1347067; cut-off not given, nearly all actives have AC50 up to about 26 µM;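 note: cells exposed to compound for 48 hours before readout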). Particulars: JHH-DIPG-1 glioma viability, CellTiter-Glo ATP luminescence.
Test [17] can be described thus: growth inhibition of DIPG cells – cell-based, MIPE5.0 library, qHTS (AID 1347068; cut-off not given, nearly all actives have IC50 up to about 30 µM). Particulars: SU-DIPG-XXV viability. In general terms: In qHTS, concentration-response curves come from the screen itself.
Test [18] is described as follows: galactose survival enhancers in mitochondrial complex I cybrids – cell-based, galactose medium, ATP luminescence, primary screen (AID 1645843;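 active = z-score of at least 1.8 in each of two replicates, scored against plate mean and spread of sample wells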;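 note: positive z means more ATP and so rescue of galactose-driven cybrid death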). Particulars: complex I mutant cybrid cells, 72 h, stronger effect = higher value.
[19] abbreviates: stronger effect = lower value, cell number ratio, induced over uninduced.
[20] abbreviates: measured here: relative caspase fold change +Dox/-Dox.
Where [21] appears, read: measured here: total cells with miR-34 induction, stronger effect = lower value.
Setting [22] is: measured here: total cells without miR-34 induction.
[23] abbreviates: MELAS cybrid survival, CellTiter-Glo 48 h, stronger effect = higher value.
[24] abbreviates: Rieske KO mouse fibroblast survival, CellTiter-Glo 72 h.

As for `C=CCc1cc(OC)c(O)c(C(=O)NCCO)c1`, the nuclear beta-catenin stimulation in test [1] (at 10 µM) was 1.7% (inactive); in test [1] (stimulation, at 2 µM), 2.4%. Besides, in test [2], the insulin secretion stimulation is -0.7% (inactive). In addition, in test [3], the viability decrease was -4.9% (inactive). Also, the tube area decrease in [4] was 4.3% (inactive). Besides, in [5], the GLP1 secretion stimulation is 0.4% (inactive). For the same compound, the inhibition of viability in test [6] is -7.7% (inactive). Moreover, the viability decrease (inhibition) in test [7] was 33.7% (inactive); in [8], 1.9% (inactive). Besides, the result in [9], in test [10] and in [11] was inactive. In addition, the values for the fold change in test [12] (setting [19]) and in [12] (setting [20]) were 0.947 (inactive) and 0.662, respectively. In addition, the cell count in [12] (setting [21]) is 8720; in [12] (setting [22]) it was 9220. In addition, the z-score in test [13] (setting [23]) was -0.166 (inactive); in test [13] (setting [24]), 0.363.
In general, viability refers to a per cent measure of how many cells are alive, often set against a control. What is called AC50 is the concentration giving half of the maximal activity seen. `CCCS(=O)c1ccc2nc(NC(=O)OC)[nH]c2c1` (stereo not given): the parasite load remaining in test [14] was 34.6% (inactive). For the same compound, the viability in test [14] turned out to be 83%. Further, the nuclear beta-catenin stimulation in [1] (at 10 µM) is 4.7% (inactive); in [1] (stimulation, at 2 µM), -1.8%. In addition, in test [2], the insulin secretion stimulation is 0.2% (inactive). The viability decrease in test [3] is 71.2% (active). Also, in [4], the tube area decrease is 20.1% (inactive). Besides, the GLP1 secretion stimulation in test [5] is 0.6% (inactive). Besides, in [6], the inhibition of viability was 65.2% (active). In addition, the viability decrease (inhibition) in test [7] is 87.9% (active); in test [8], 29.6% (inactive). Also, the AC50 in test [10] is 14.8 µM (active); in test [15], 23.5 µM (active). In addition, the compound was classed as inactive in test [16] and in test [17]. Besides, the fold change was 0.922 (inactive) and 0.972 (inactive) in test [12] (setting [19]); 0.991 and 1.16 in [12] (setting [20]). Further, the cell count in [12] (setting [21]) was 6780 and 6570; in test [12] (setting [22]) it was 7350 and 6760. The z-score in [13] (setting [23]) is -0.274 (inactive) and -0.499 (inactive); in test [13] (setting [24]) it was 0.419 and -0.334; in [18], 0.54 (inactive).
As for `NC(=O)Cc1cccc(C(=O)c2ccccc2)c1N`, the nuclear beta-catenin stimulation is 3% (inactive) in test [1] (at 10 µM) and 2.6% in test [1] (stimulation, at 2 µM). In test [2], the insulin secretion stimulation was -0.1% (inactive). For the same compound, the viability decrease in [3] was 4.9% (inactive). Moreover, in test [4], the tube area decrease was 12.4% (inactive). The GLP1 secretion stimulation in test [5] was -1.1% (inactive). Moreover, in test [6], the inhibition of viability was -6.03% (inactive). The viability decrease (inhibition) is -28.7% (inactive) in [7] and 6.9% (inactive) in [8]. For the same compound, the outcome in test [9], in test [10] and in test [11] was inactive. Further, the fold change was 0.902 (inactive) in [12] (setting [19]) and 0.903 in test [12] (setting [20]). In addition, the cell count in [12] (setting [21]) was found to be 7400; in test [12] (setting [22]), 8200. In addition, the z-score in test [13] (setting [23]) was -0.418 (inactive); in [13] (setting [24]), -0.195.
Regarding `C[C@@H]1C[C@H]2[C@@H]3CCC4=CC(=O)C=C[C@]4(C)[C@@]3(Cl)[C@@H](O)C[C@]2(C)[C@@]1(OC(=O)c1ccco1)C(=O)CCl`, in [14], the parasite load remaining is 101% (inactive) and 89.2% (inactive). Moreover, the viability in [14] is 90.7% and 72.5%. The nuclear beta-catenin stimulation in test [1] (at 10 µM) was 23.1% (inactive); in test [1] (stimulation, at 2 µM) it was 2.8%. Further, in [2], the insulin secretion stimulation was -0.7% (inactive). Moreover, the viability decrease in test [3] is -43% (inactive). In addition, the tube area decrease in [4] was 99.7% (active). Besides, the GLP1 secretion stimulation in test [5] is 3.9% (inactive). The inhibition of viability in test [6] was 67% (active). Further, the viability decrease (inhibition) in test [7] is 119% (active); in test [8], 95.5% (active). For the same compound, the concentration at half-maximal activity (AC50) in test [9] is 4.69 µM (active); in test [10], 13.2 µM (active); in [15] it was 29.5 µM (active); in test [11], 20.9 µM (active). Further, in test [17], the outcome was inactive. The fold change was 0.786 (inactive) in test [12] (setting [19]) and 1.68 in [12] (setting [20]). Further, the results for the cell count in test [12] (setting [21]) and in [12] (setting [22]) were 4000 and 5090, respectively. Moreover, the results for the z-score in test [13] (setting [23]) and in test [13] (setting [24]) were -1.01 (inactive) and -0.104, respectively.
